Experimental data from PubChem BioAssay.
Inconclusive results are not listed. Calls of active or inactive are those of the source. Rule as the data show it, unless noted: active = inhibition above about 80%; inactive = the rest.

Tests used:
[1] = viability loss in pontine glioma line – cell-based, SU-DIPG-XVII, MIPE5.0, CellTiter-Glo, qHTS, dose response (AID 1347060; cut-off not given, nearly all actives have AC50 up to about 26 µM;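 as to AC50: cells exposed to compound for 48 hours before viability readout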); details: CellTiter-Glo ATP luminescence
[2] = viability loss in pontine glioma line – cell-based, SU-DIPG-XIII, MIPE5.0, CellTiter-Glo, qHTS, dose response (AID 1347064; cut-off not given, nearly all actives have AC50 up to about 23 µM;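 as to AC50: cells exposed to compound for 48 hours before the viability read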); details: CellTiter-Glo ATP luminescence
[3] = viability loss in pontine glioma line – cell-based, SU-DIPG-XXV, MIPE5.0, CellTiter-Glo, qHTS, dose response (AID 1347065; cut-off not given, nearly all actives have AC50 up to about 26 µM;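 also: cells exposed to compound for 48 hours before ATP readout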); details: CellTiter-Glo ATP luminescence
[4] = JHH-DIPG-1 glioma cell viability, MIPE5.0 library, CellTiter-Glo luminescence, qHTS (AID 1347067; cut-off not given, nearly all actives have AC50 up to about 26 µM;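 also: cells exposed to compound for 48 hours before readout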); details: JHH-DIPG-1 glioma viability, CellTiter-Glo ATP luminescence
[5] = growth inhibition of DIPG cells – cell-based, MIPE5.0 library, qHTS (AID 1347068; cut-off not given, nearly all actives have IC50 up to about 30 µM); details: SU-DIPG-XXV viability
[6] = growth inhibition, single agent or in combination, cell-based, chromothripsis tumors, cisplatin or BGB combos (AID 1671449); details: LFS_MB_P medulloblastoma cells;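 also: cells exposed for 96 hours; 0% = vehicle DMSO and 100% = killing by high DMSO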
[7] = growth inhibition, single agent and combos, cell-based, chromothripsis tumors, cisplatin or BGB combos (AID 1671450); details: HDN33 neuroblastoma cells, stronger effect = higher value;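 also: cells exposed to compound for four days; 0% = vehicle DMSO and 100% = cell killing by high DMSO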
[8] = growth inhibition, single agents and combos, ICB984, cell-based, cisplatin or BGB combos, synergistic combos for chromothripsis tumors (AID 1671451; call rule not given here;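 also: cells exposed for 96 hours before readout; 0% = vehicle DMSO and 100% = killing by high DMSO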); details: ICB984 medulloblastoma cells, drug combinations, stronger effect = higher value
[9] = growth inhibition, single agents and combos, LFS_MB_1R, cell-based, cisplatin or BGB combos, synergistic combos for chromothripsis tumors (AID 1671452); details: LFS_MB_1R medulloblastoma cells, stronger effect = higher value;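 also: cells exposed for 96 hours before readout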
[10] = growth inhibition, single agents and combos, HTB85, cell-based, BGB or cisplatin IC20 combos, synergistic combos for chromothripsis tumors (AID 1671453); details: HTB85 osteosarcoma cells, drug combinations, stronger effect = higher value;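 also: cells exposed for 96 hours before readout; 0% = vehicle DMSO and 100% = high DMSO killing control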
[11] = growth inhibition, single agents and combos, CRL2098, cell-based, BGB or cisplatin IC20 combos, synergistic combos for chromothripsis tumors (AID 1671454); details: CRL2098 osteosarcoma cells, drug combinations, stronger effect = higher value;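 also: cells exposed for 96 h before readout; 0% = vehicle DMSO and 100% = killing by high DMSO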
[12] = growth inhibition, single agents and combos, HD-MB03, cell-based, BGB or cisplatin IC20 combos, synergistic combos for chromothripsis tumors (AID 1671455; in the data active = inhibition above about 83%;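 also: 0% = vehicle DMSO and 100% = high DMSO as cytotoxic control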); details: HD-MB03 medulloblastoma cells, stronger effect = higher value
[13] = growth inhibition, single agents and combos, UWB1.289, cell-based, BGB or cisplatin combos, synergistic combos for chromothripsis tumors (AID 1671456); details: UWB1.289 ovarian carcinoma cells, stronger effect = higher value;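 also: cells exposed to compound for four days; 0% = vehicle DMSO and 100% = killing by high DMSO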
[14] = growth inhibition, single agents and combos, LFS_MB_2R, cell-based, cisplatin combos, synergistic combos for chromothripsis tumors (AID 1671457); details: LFS_MB_2R medulloblastoma cells, stronger effect = higher value;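 also: cells exposed to compound for four days before readout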
[15] = growth inhibition, MDA-MB-436, cell-based, BGB or cisplatin combos, synergistic combos for chromothripsis tumors (AID 1671458; call rule not given here;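 also: cells exposed for 96 hours; 0% = vehicle DMSO and 100% = killing by high DMSO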); details: MDA-MB-436 breast carcinoma growth inhibition, drug combinations, stronger effect = higher value
[16] = UWB1.289_BRCA1 ovarian cancer growth, cell-based, BGB or cisplatin combinations (AID 1671459); details: UWB1.289 BRCA1 ovarian carcinoma, drug combinations, stronger effect = higher value
[17] = drug combination toxicity in non-malignant astrocytes – cell-based, BGB or cisplatin IC20 combos, cytotoxicity control for chromothriptic childhood tumor combination screen (AID 1671460); details: Human astrocytes, viability inhibition, drug combinations, at 0.5 µM, stronger effect = higher value;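 also: cells exposed to compounds for 96 hours before viability readout; 0% = vehicle and 100% = killing control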
[18] = BT084 cell growth, single and combined drugs, ICGC_MB145, cisplatin and BGB IC40 combos (AID 1671461); details: BT084 medulloblastoma cells, drug combinations, stronger effect = higher value;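 also: cells exposed to drugs for 96 hours; 0% = vehicle DMSO and 100% = high DMSO full killing control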
[19] = RCMB18 cell growth, single agent and combined, cisplatin and BGB IC40 combos (AID 1671462); details: RCMB18 medulloblastoma cells, stronger effect = higher value;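 also: cells exposed to compound for four days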
[20] = CRL1545 cell growth, single agent and combined, cisplatin and BGB IC20 combos (AID 1671464); details: CRL1545 osteosarcoma cells, stronger effect = higher value;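 also: cells exposed to compound for 96 hours before readout; 0% = vehicle DMSO and 100% = high DMSO killing control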
[21] = viability loss in pontine glioma line – cell-based, JHH-DIPG-1, MIPE4.0, CellTiter-Glo, qHTS, dose response (AID 1347062; cut-off not given, nearly all actives have AC50 up to about 27 µM); details: JHH-DIPG-1 viability, CellTiter-Glo ATP luminescence
[22] = growth inhibition of DIPG cells – cell-based, MIPE4.0 library, CellTiter-Glo luminescence, qHTS (AID 1347066; cut-off not given, nearly all actives have AC50 up to about 30 µM;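 also: cells exposed to compound for 48 hours before readout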); details: SU-DIPG-VI viability, CellTiter-Glo ATP luminescence
[23] = biological target: NAD(+) hydrolase SARM1 (Homo sapiens) (UniProt Q6SZW1); experiment: blocking NAD cleavage by SARM1 SAM-TIR – cell lysate, NAD-Glo luminescence (AID 1508614;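 active = compound whose remaining NAD level is above about 45 nM, limit read from the data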;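 also: higher remaining NAD means stronger inhibition of SARM1 NADase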); details: SAM-TIR HEK293T lysate NADase, at 1 µM, stronger effect = higher value
[24] = measured here: combination with BGB IC40, at 0.05 µM
[25] = measured here: with BGB IC20 combination, at 0.5 µM
[26] = measured here: with cisplatin IC20 combination, at 0.5 µM
[27] = measured here: combination with cisplatin, at 0.5 µM
[28] = measured here: combination with cisplatin, at 5 µM

Sequence of NAD(+) hydrolase SARM1 (Homo sapiens) (Q6SZW1 whole entry, looked up): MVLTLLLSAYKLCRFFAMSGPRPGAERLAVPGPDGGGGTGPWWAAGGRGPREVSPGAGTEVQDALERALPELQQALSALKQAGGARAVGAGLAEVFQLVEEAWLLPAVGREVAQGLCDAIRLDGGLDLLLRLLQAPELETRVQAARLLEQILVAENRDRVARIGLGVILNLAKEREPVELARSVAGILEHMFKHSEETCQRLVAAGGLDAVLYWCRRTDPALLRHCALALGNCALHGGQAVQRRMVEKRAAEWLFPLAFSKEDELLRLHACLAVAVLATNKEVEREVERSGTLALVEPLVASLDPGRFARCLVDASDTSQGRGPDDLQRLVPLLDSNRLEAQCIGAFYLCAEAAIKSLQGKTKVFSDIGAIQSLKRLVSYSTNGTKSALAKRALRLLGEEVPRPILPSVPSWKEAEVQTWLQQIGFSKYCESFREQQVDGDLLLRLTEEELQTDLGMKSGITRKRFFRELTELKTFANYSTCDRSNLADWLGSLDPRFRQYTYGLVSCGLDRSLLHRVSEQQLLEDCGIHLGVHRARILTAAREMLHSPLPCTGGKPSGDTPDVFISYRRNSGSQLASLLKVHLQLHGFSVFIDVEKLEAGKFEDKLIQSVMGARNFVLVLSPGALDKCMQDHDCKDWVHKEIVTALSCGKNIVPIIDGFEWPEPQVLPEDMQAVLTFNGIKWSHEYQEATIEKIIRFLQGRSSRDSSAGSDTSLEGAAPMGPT

For `Cn1c(COP(=O)(NCCBr)NCCBr)cnc1[N+](=O)[O-]`, the AC50 [1] was 20.9 µM (active), the outcome [2] was “inactive” and the outcome [3] was “inactive”. For the same compound, the outcome [4] was “inactive”, the outcome [5] was “inactive” and the inhibition ([6]; at 0.5 µM, stronger effect = higher value) was 16.6% (inactive). It also gave an inhibition ([6]; measured here: combination with BGB IC20, at 0.005 µM) of -38.7%, an inhibition ([6]; measured here: combination with BGB IC40, at 0.005 µM) of -32.5% and an inhibition [6, 24] of -39.8%. It also gave an inhibition ([6]; measured here: combination with cisplatin, at 0.5 µM, stronger effect = higher value) of 62.9%, an inhibition ([6]; measured here: combination with cisplatin, at 5 µM, stronger effect = higher value) of -58.8% and an inhibition ([7]; BGB combo, at 5 µM) of 19.8%. The inhibition ([7]; at 0.5 µM) was -18.8% (inactive), the inhibition ([7]; cisplatin combo, at 5 µM) was 19.2% and the inhibition [7, 25] was -21.2%. It also gave an inhibition [7, 26] of -10.2%, an inhibition ([7]; single agent, at 5 µM) of 80.3% and an inhibition ([8]; BGB IC20 combo, at 0.005 µM) of -13.2%. For the same compound, the inhibition ([8]; BGB IC40 combo, at 0.005 µM) was -25.1%, the inhibition ([8]; BGB IC40 combo, at 0.05 µM) was -34.6% and the inhibition ([8]; at 0.5 µM) was -26% (inactive). It also gave an inhibition ([8]; cisplatin combo, at 0.05 µM) of -39.4%, an inhibition ([8]; cisplatin combo, at 0.5 µM) of -24.4% and an inhibition ([8]; cisplatin combo, at 5 µM) of -33.7%. The inhibition ([8]; measured here: 5 uM single agent, at 5 µM) was -29.2%, the inhibition ([9]; at 0.5 µM) was -28.2% (inactive) and the inhibition [9, 24] was -23.6%. The inhibition [9, 27] was -60.8%, the inhibition [9, 28] was 3.76% and the inhibition ([10]; at 0.5 µM) was -13.1% (inactive). The inhibition ([10]; measured here: with BGB IC20, at 0.5 µM) was -24.6%, the inhibition ([10]; measured here: with BGB IC20, at 5 µM) was 10.3% and the inhibition ([10]; measured here: with cisplatin IC20, at 0.5 µM) was -0.449%. For the same compound, the inhibition ([10]; measured here: with cisplatin IC20, at 5 µM) was 2.49%, the inhibition ([10]; single agent, at 5 µM) was 1.71% and the inhibition ([11]; at 0.5 µM) was -67.6% (inactive). The inhibition ([11]; measured here: combination with BGB at IC20, at 0.5 µM) was -30.9%, the inhibition ([11]; measured here: combination with cisplatin at IC20, at 0.5 µM) was -117% and the inhibition ([12]; at 0.5 µM) was -3.14% (inactive). The inhibition ([12]; measured here: combo with BGB at IC20, at 0.5 µM) was -10.4%, the inhibition ([12]; measured here: combo with cisplatin at IC20, at 0.5 µM) was 4.61% and the inhibition ([13]; at 0.5 µM) was 3.29% (inactive). The inhibition ([13]; measured here: inhibition with BGB combination, at 0.05 µM) was -25.1%, the inhibition ([13]; measured here: inhibition with cisplatin combination, at 0.05 µM) was -14.8% and the inhibition ([14]; at 0.5 µM) was -29.8% (inactive). The inhibition [14, 27] was -33.9%, the inhibition [14, 28] was -23.3% and the inhibition ([15]; at 0.5 µM) was -13.5% (inactive). It also gave an inhibition ([15]; measured here: BGB combination, at 0.5 µM) of -12%, an inhibition ([15]; measured here: BGB combination, at 5 µM) of 10.1% and an inhibition ([15]; measured here: cisplatin combination, at 0.5 µM) of -29.2%. The inhibition ([15]; measured here: cisplatin combination, at 5 µM) was 7.72%, the inhibition ([16]; BGB combination, concentration series, at 5 µM) was -3.84% and the inhibition ([16]; at 0.5 µM) was -16% (inactive). The inhibition ([16]; cisplatin combination, concentration series, at 5 µM) was -17.2%, the inhibition [17] was -2.6% (inactive) and the inhibition ([17]; measured here: combo with BGB IC20) was -17%. For the same compound, the inhibition ([17]; measured here: combo with cisplatin IC20) was 9.13%, the inhibition ([18]; at 0.5 µM) was -25.1% (inactive) and the inhibition ([18]; cisplatin combination, at 0.5 µM) was -38.4%. The inhibition ([18]; cisplatin combination, at 5 µM) was -11.7%, the inhibition ([18]; measured here: BGB IC40 combination 0.05 uM, at 0.05 µM) was 14.8% and the inhibition ([18]; single agent, at 5 µM) was -36.3%. The inhibition ([19]; at 0.5 µM) was -3.65% (inactive), the inhibition ([19]; cisplatin combo, at 5 µM) was 1.65% and the inhibition ([19]; measured here: BGB IC40 combination, at 0.05 µM) was -12.5%. The inhibition [19, 27] was 13.3%, the inhibition ([19]; single agent, at 5 µM) was -38.1% and the inhibition ([20]; at 0.5 µM) was -36.2% (inactive). For the same compound, the inhibition [20, 25] was -10%, the inhibition [20, 26] was -51.7% and the inhibition ([20]; single agent, at 0.05 µM) was -14%. The inhibition ([20]; single agent, at 5 µM) was 52.6%.

For `C[C@]12CC[C@H]3[C@@H](CC[C@@]45O[C@@H]4C(O)=C(C#N)C[C@]35C)[C@@H]1CC[C@@H]2O`, the AC50 [1] was 29.5 µM (active), the outcome [21] was “inactive” and the AC50 [2] was 20.9 µM (active). For the same compound, the AC50 [3] was 20.9 µM (active), the outcome [22] was “inactive” and the outcome [5] was “inactive”. For the same compound, the remaining NAD [23] was 10 nM (inactive).

With `CN1C(=O)[C@@H](NC(=O)[C@H](CCC(F)(F)F)[C@H](CCC(F)(F)F)C(N)=O)N=C(c2ccccc2)c2ccccc21` the outcome [1] was “inactive”, the outcome [2] was “inactive” and the outcome [3] was “inactive”. The outcome [4] was “inactive” and the outcome [5] was “inactive”.
